3T3 cytotox = Cytotoxic Profiling in NIH 3T3 Cell Line of Diverse Libraries Using Quantitative High-Throughput Screening; NIH 3T3 viability, CellTiter-Glo ATP luminescence, 48-72 h; Potency, µM (series often up to 96.7 µM), actives largely listed as inhibitors; 4.3% of 94,000 active; AID 1345082, 2018; active means well fitted curve in the direction sought with a large enough effect; inconclusive means small, poorly fitted or top-dose-only effect, or another doubt; inactive means no such curve, though single readings can be large; an effect the other way counts as inactive or inconclusive; further: nearly all actives have a fitted effect of over 55% in size
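Cytotoxicity was measured by CellTiter-Glo ATP luminescence after 48 or 72 h compound exposure at 37 °C. Mouse NIH 3T3 fibroblasts were seeded at 400 cells/well and dosed by 23 nL pin transfer.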
HEK cytotox = Cytotoxic Profiling in HEK 293 Cell Line of Diverse Libraries Using Quantitative High-Throughput Screening | HEK 293 viability, ATP luminescence (CellTiter-Glo), 48-72 h | Potency, µM (highest dose often 115 µM), hits mostly inhibitors | 6.6% of 94,000 active; active means well fitted curve in the direction sought with a large enough effect; inconclusive means small, poorly fitted or top-dose-only effect, or another doubt; inactive means no such curve, though single readings can be large; an effect the other way counts as inactive or inconclusive; further: nearly all actives have a fitted effect of over 60% in size
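ATP-coupled CellTiter-Glo luminescence served as viability read-out, recorded 10 min after reagent addition at room temperature. HEK 293 cells, 250 cells/well, had been incubated with pintool-transferred compound for 48 or 72 hr at 37 degree Celsius.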
FLuc inh = Firefly luciferase inhibition profiling of diverse chemical library using quantitative high-throughput screening | 2.5% of 76,000 active | purified P. pyralis luciferase, luminescence, biochemical | Potency, µM (titrated, usually from 115 µM), most hits filed as inhibitors; active means well fitted curve in the direction sought with a large enough effect; inconclusive means small, poorly fitted or top-dose-only effect, or another doubt; inactive means no such curve, though single readings can be large; an effect the other way counts as inactive or inconclusive; further: nearly all actives have a fitted effect of over 65% in size
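Luminescence read by CCD imaging after purified firefly luciferase (10nM final) was added to substrate buffer holding 10uM D-luciferin and 10uM ATP, pH 7.5, pre-dosed with compound.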
NPR1 antag = Natriuretic polypeptide receptor (hNpr1) antagonism - Primary qHTS. Atrial natriuretic peptide receptor 1 (Homo sapiens), P16066. HEK293 hNpr1 GloSensor cGMP, ANP-stimulated luminescence. Potency, µM (doses to about 46.3 µM), hits mostly inhibitors. 1.6% of 76,000 active; further: nearly all actives have a fitted effect of over 60% in size
Target sequence (P16066 whole entry, looked up): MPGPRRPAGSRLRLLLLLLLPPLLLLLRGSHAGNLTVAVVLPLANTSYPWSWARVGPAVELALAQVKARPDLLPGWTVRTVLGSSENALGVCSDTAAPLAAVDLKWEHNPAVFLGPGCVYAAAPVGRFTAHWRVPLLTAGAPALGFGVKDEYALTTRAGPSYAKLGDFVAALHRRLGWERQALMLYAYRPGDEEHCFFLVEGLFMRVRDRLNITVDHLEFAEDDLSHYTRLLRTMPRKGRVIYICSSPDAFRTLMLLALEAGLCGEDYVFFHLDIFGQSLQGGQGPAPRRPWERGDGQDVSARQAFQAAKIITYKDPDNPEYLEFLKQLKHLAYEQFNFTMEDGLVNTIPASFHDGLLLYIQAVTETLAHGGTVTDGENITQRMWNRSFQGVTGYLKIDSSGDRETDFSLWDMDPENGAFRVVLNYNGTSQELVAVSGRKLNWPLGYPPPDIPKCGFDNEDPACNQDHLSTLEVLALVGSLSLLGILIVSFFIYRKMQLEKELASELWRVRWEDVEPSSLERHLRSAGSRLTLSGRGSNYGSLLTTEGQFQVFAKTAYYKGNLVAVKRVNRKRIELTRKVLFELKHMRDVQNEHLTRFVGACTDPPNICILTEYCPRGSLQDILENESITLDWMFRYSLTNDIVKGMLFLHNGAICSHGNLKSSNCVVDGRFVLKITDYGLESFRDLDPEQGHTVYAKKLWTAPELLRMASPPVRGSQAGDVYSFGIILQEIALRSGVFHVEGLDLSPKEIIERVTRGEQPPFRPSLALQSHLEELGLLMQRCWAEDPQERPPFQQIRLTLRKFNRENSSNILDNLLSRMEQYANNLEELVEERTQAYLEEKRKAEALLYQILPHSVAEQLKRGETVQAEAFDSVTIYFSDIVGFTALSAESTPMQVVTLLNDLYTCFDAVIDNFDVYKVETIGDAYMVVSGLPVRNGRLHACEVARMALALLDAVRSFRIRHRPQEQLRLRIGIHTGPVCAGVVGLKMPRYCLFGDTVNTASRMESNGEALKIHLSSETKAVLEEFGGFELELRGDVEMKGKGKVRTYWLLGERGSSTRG
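Compound pre-incubated 30 min at room temperature on GloSensor-loaded HEK293 cells stably carrying hNpr1 and the pGS-40F cGMP biosensor. Stimulation uses hNppA at 0.1 nM final; luminescence is taken at baseline and 20 min post-agonist.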
NPR1 antag cnf = Natriuretic polypeptide receptor (hNpr1) antagonism - Confirmation; Potency, µM (doses to about 57.6 µM), actives largely listed as inhibitors; shares compounds with NPR1 antag; HEK293 hNpr1 cGMP GloSensor luminescence, ANP-stimulated; 76% of 1,400 active; further: nearly all actives have a fitted effect of over 70% in size
Npr2 selectivity = Natriuretic polypeptide receptor (hNpr2) antagonism - Subtype selectivity assay; shares compounds with NPR1 antag; HEK293 hNpr2 GloSensor cGMP luminescence, CNP-stimulated; Potency, µM (titrated, usually from 57.6 µM), hits mostly inhibitors; 67% of 1,400 active; further: nearly all actives have a fitted effect of over 70% in size
FLuc counter = Natriuretic polypeptide receptor (hNpr1) antagonism - Confirmation firefly luciferase (FLuc) inhibition counterscreen. shares compounds with NPR1 antag. purified FLuc enzyme, luminescence, Km substrate. Potency, µM (highest dose often 57.6 µM), actives largely listed as inhibitors. 0.7% of 1,400 active. AID 1347047, 2019; active means well fitted curve in the direction sought with a large enough effect; inconclusive means small, poorly fitted or top-dose-only effect, or another doubt; inactive means no such curve, though single readings can be large; an effect the other way counts as inactive or inconclusive
GloSensor ctrl = Natriuretic polypeptide receptor (hNpr1) antagonism - Counterscreen GloSensor control cell line. shares compounds with NPR1 antag. HEK293 GloSensor cGMP, SNP-stimulated, luminescence. Potency, µM (titrated, usually from 57.6 µM), usual class: inhibitors. 69% of 1,400 active. AID 1347051, 2019; further: nearly all actives have a fitted effect of over 70% in size
Hits are given with their value; i = inactive; ? = inconclusive; nt = not tested or not shown; ! = not confirmed by another sample. Shown are actives, neighbours in structure and some others; about 11% of the full set was active somewhere. Unless noted, the call rests on the fitted dose curve.

SMILES | 3T3 cytotox | HEK cytotox | FLuc inh | NPR1 antag | NPR1 antag cnf | Npr2 selectivity | FLuc counter | GloSensor ctrl
CCOC(=O)C1CCN(C(=O)c2cn3cc(-c4cccc(C(F)(F)F)c4)sc3n2)CC1 | i | i | nt | nt | nt | nt | nt | nt
COc1ccc(-c2noc(CC3CCN(C(=O)CCc4cccc(OC)c4)CC3)n2)cc1 | ? | ? | i | 13µM | 22µM | 22µM | i | 17µM
Cc1ccc2nc(C3CCN(Cc4ccc(C#N)cc4)CC3)[nH]c(=O)c2c1 | ? | ? | i | ? | 17µM | ? | i | 17µM
COc1ccccc1C(=O)N1CCC2(CC1)N(Cc1cccc(F)c1)C(=O)CS2=O (stereo unspecified) | i | i | nt | nt | nt | nt | nt | nt
COc1ccc(S(=O)(=O)N2C[C@@H]3C[C@H](C2)c2ccc(NC(=O)c4cnccn4)c(=O)n2C3)cc1 | i | i | i | i | nt | nt | nt | nt
N#Cc1cccc(CN2CCOC[C@H]2c2ncc(-c3ccc(Cl)s3)[nH]2)c1 | ? | ? | i | 28µM | 40µM | ? | i | ?
COc1cccc(CC(=O)N2CCC(N3C(=O)C(OCC4CC4)C34CCCCC4)CC2)c1 (stereo unspecified) | ? | ? | i | i | nt | nt | nt | nt
COc1ccccc1CC(=O)Nc1ccc2ncnc(N3CCCC3)c2c1 | i | ? | i | i | nt | nt | nt | nt
O=C(Nc1cccc(Br)c1)C1CCN(c2cc(C(F)(F)F)ncn2)CC1 | ? | 44.7µM | i | 11.2µM | 21.7µM | 21.7µM | i | 24.3µM
O=C(Nc1cccc(Cl)c1)C1CCN(c2cc(C(F)(F)F)ncn2)CC1 | ? | ? | i | ? | 24.3µM | ? | i | ?
CC1=C(C(=O)OC(C)C)C(c2ccc(Cl)cc2)N2C(CC(=O)N3CCCC3)=CSC2=N1 (stereo unspecified) | ? | ? | i | ? | i | ? | i | i
COc1ccc(-c2ccc(C(=O)N3CCC(NC(=O)c4ccccc4F)C3)cc2)nn1 (stereo unspecified) | i | i | nt | nt | nt | nt | nt | nt
COc1ccccc1-c1ccc(CN2CCCC(c3nc4ccc(C)cc4c(=O)[nH]3)C2)cc1 (stereo unspecified) | 28µM! | 18µM | i | ? | ? | ? | i | ?
Cc1ccc(C2Cn3nnc(C(=O)N4CCN(C(=O)Cc5ccc(Cl)cc5)CC4)c3CO2)cc1 (stereo unspecified) | i | i | i | i | nt | nt | nt | nt
O=C(Cc1c[nH]c2ncc(-c3ccccc3)cc12)NCc1cnccn1 | ? | i | i | i | nt | nt | nt | nt
COc1ccccc1C(=O)N1CC(Oc2ccc(F)cc2F)C1 | i | i | nt | nt | nt | nt | nt | nt
O=C(CN1C(=O)C2(CCCCC2)C1c1ccccc1)NCCCN1CCCC1=O (stereo unspecified) | i | i | nt | nt | nt | nt | nt | nt
Cc1ncsc1CN1CCC2(CC1)CC(Cc1nc(-c3ccccc3)no1)CCO2 (stereo unspecified) | ? | 17.8µM | i | 10µM | 12.2µM | 17.2µM | i | 13.7µM
O=C(NCC1CCCCC1)c1noc(-c2ccc[nH]c2=O)n1 | i | i | i | i | nt | nt | nt | nt
CC(=O)Nc1ccccc1-c1c(C)nn2c1N(C(=O)c1ccc(Oc3ccccc3)cc1)CCC2 | ? | ? | i | 11µM | 19µM | 17µM | i | 17µM
